# Source: PubChem (National Center for Advancing Translational Sciences (NCATS))
# An excerpt weighted towards active compounds, which were near 3.6% of everything screened.
# VDR inhibitor: vitamin D3 receptor (human) inhibition | 400,000 compounds, 0.93% hits | VDR-SRC2-3 peptide fluorescence polarization, 2 h | P11473 | Potency, µM, for inactives: max response, negative = inhibition, usual class: inhibitors; note: potency is the fitted concentration of half-maximal effect; % is set by controls: 0 for no effect and ±100 for the full control effect
#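 Inhibition of the VDR/SRC2-3 peptide interaction is quantified by fluorescence polarization. Compounds (23 nl, pintool) incubate with the reagents for 2 hours at ambient room temperature.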
# PLK1 PBD inh: PLK1 (human) polo-box domain binding inhibition; P53350; Plk1 PBD binding of FITC phosphopeptide, fluorescence polarization; Potency, µM, without a hit: max response, negative = inhibition, most hits filed as inhibitors; 360,000 compounds, 2.8% hits; AID 720504; note: potency is the fitted concentration of half-maximal effect; series mostly up to about 57 µM; % is set by controls: 0 for no effect and ±100 for the full control effect; nearly all actives have a fitted effect of over 65% in size
# Target sequence (P53350 whole entry, looked up, the tested form may be a part): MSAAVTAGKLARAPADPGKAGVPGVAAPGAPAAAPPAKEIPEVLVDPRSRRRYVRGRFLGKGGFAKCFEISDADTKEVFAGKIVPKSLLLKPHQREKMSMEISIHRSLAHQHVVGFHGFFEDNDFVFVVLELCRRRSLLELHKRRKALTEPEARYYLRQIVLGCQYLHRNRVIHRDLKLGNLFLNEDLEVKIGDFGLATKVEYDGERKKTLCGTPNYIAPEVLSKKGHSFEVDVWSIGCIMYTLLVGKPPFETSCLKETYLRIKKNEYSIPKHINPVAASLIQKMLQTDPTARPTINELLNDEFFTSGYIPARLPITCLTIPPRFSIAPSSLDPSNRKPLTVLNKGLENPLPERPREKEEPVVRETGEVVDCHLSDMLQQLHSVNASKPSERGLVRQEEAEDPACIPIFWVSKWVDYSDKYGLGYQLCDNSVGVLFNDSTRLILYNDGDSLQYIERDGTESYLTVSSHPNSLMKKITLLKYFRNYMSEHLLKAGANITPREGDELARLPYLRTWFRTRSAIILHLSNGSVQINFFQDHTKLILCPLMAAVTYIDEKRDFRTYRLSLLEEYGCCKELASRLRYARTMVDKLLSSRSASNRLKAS
# Rango complex inh: prevents formation of the Rango-importin beta complex. Q14974. Rango CFP/YFP FRET sensor + importin beta, 45 min. Potency, µM (titrated, usually from 92.2 µM), inactives show at the highest dose inhibition of complex formation. 340,000 compounds, 0.031% hits; calls by dose curve;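 note: potency is the fitted concentration of half-maximal effect; 0% = DMSO wells and 100% = buffer wells lacking importin beta; nearly all actives have a fitted effect of over 15% in size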
#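 FRET biosensor (snurportin 1 IBB flanked by EYFP and cerulean), 50 nM, with compound 5 min, then 0.125 microM importin beta in PBS, 1 mM DTT, 0.02% Tween-20, 0.1% BSA. CFP/YFP ratio read after 45 min at room temperature; pre-read flags interference.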
# PI5P4K alpha inh: inhibitors of human PI5P4K alpha | PI5P4Kalpha enzyme, ADP-Glo luminescence, 60 min; stronger effect = lower value | AID 652105 | P48426 | max response, % | 330,000 compounds, 1.2% hits; active = max response of -50% or lower; inconclusive = between -30% and -50%; inactive = -30% or higher; note: value at the top dose of about 77 µM; % is set by controls: 0 for no effect and ±100 for the full control effect
#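 qHTS, 1536-well: enzyme/substrate mix, compound by pin tool, 5 microM ATP final; RT 60 min; ADP-Glo reagents 1 (45 min) then 2 (30 min); luminescence.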
# Rango release inh: inhibition of RanGTP-driven Rango-importin beta dissociation. O95149+P62826. Biochemical FRET Rango-importin beta, RanGTP-induced dissociation. Potency, µM (doses to about 46.1 µM), inactives show at the highest dose activity change, negative = inhibition. 340,000 compounds, 0.071% hits. AID 540253; calls by dose curve; note: potency is the fitted concentration of half-maximal effect; % of control where 0% means no effect; nearly all actives have a fitted effect of over 45% in size
#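 Recombinant Rango FRET biosensor (EYFP–snurportin 1 IBB–cerulean CFP10) at 0.1 uM premixed with 0.25 uM importin beta in PBS, 1 mM DTT, 0.02% Tween-20, 0.1% BSA. Compound added 5 min; RanGTP-RCC1 (0.6 uM Ran, 2 mM GTP, 0.2 uM RCC1) then triggers release, read at 45 min.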
# GCN5L2 inh: GCN5L2 (KAT2A) acetyltransferase inhibition; GCN5L2 HAT assay, ThioGlo1 CoA-SH fluorescence; Potency, µM (doses to about 58.9 µM), for the others: at the top dose activity change, negative = inhibition, usual class: inhibitors; 390,000 compounds, 0.21% hits; AID 504327; note: potency is the fitted concentration of half-maximal effect; % is set by controls: 0 for no effect and ±100 for the full control effect
#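 qHTS, 1536-well. 20nM enzyme, pH 7.5 HEPES/EDTA/Tween-20 buffer; 15 min compound preinc., RT. Start: 75uM H3(1-25), 70uM AcCoA, 50uM ThioGlo1. Read Ex340/Em540 at t=0 (autofluorescence flag) and t=20 min.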
# * = called active by the depositor; ? = inconclusive; · = not tested or not shown; ! = not confirmed by another sample. Unless noted, calls come from the whole dose curve; as a rule, active = well fitted curve in the direction sought with a large enough effect; inconclusive = small, poorly fitted or top-dose-only effect, or another doubt; inactive = no such curve, though single readings can be large; an effect the other way counts as inactive or inconclusive.
SMILES,VDR inhibitor,PLK1 PBD inh,Rango complex inh,PI5P4K alpha inh,Rango release inh,GCN5L2 inh
COc1ccc(C2C=C(c3ccccc3)Nc3nc(NS(=O)(=O)c4ccccc4)nn32)cc1 (stereo not drawn),1.9%,·,·,·,·,-2.8%
CCN(CC1CCCO1)C(=O)CCc1nnc(Cc2ccc3c(c2)OCO3)o1 (stereo not drawn),-13.5%,-3.1%,2.0%,-1.7,9.9%,?
CCS(=O)(=O)N1CCCC(C(=O)NCCOC)C1 (stereo not drawn),4.5%,·,·,·,·,-1.3%
O=C(O)C(Oc1ccc2ccc(=O)oc2c1)c1ccccc1 (stereo not drawn),12.4%,·,·,·,·,·
CC[C@H](C)[C@H](NC(=O)[C@H](CCC(=O)O)NC(=O)[C@H](CO)NC(=O)[C@@H](NC(=O)[C@H](C)N)C(C)C)C(=O)N[C@@H](CCC(N)=O)C(=O)N[C@@H](CC(C)C)C(=O)N[C@@H](CCSC)C(=O)N[C@@H](Cc1cnc[nH]1)C(=O)N[C@@H](CC(N)=O)C(=O)N[C@@H](CC(C)C)C(=O)NCC(=O)N[C@@H](CCCCN)C(=O)N[C@@H](Cc1cnc[nH]1)C(=O)N[C@@H](CC(C)C)C(=O)N[C@@H](C)C(=O)N[C@@H](CO)C(=O)N[C@H](C(=O)N[C@@H](CCC(=O)O)C(=O)N[C@@H](CCCNC(=N)N)C(=O)N[C@@H](CCSC)C(=O)N[C@@H](CCC(N)=O)C(=O)N[C@@H](Cc1c[nH]c2ccccc12)C(=O)N[C@@H](CC(C)C)C(=O)N[C@@H](CCCNC(=N)N)C(=O)N[C@@H](CCCCN)C(=O)N[C@@H](CCCCN)C(=O)N[C@@H](CC(C)C)C(=O)N[C@@H](CCC(N)=O)C(=O)N[C@@H](CC(=O)O)C(=O)N[C@H](C(=O)N[C@@H](Cc1cnc[nH]1)C(=O)N[C@@H](CC(N)=O)C(=O)N[C@@H](Cc1ccccc1)C(=O)O)C(C)C)C(C)C,-12.4%,·,·,·,·,-5.5%
O=C(N/N=C/c1cc(Cl)c(O)c(Cl)c1)c1cc2c(ccc3ccccc32)o1,-19.4%,23.8µM*,?,-76.7*,?,?
N#C/C(=C\c1ccccc1)C(=O)N1CCN(c2ccccc2F)CC1,44.7µM*,-16.5%,2.9%,-2.2,1.7%,-1.8%
Fc1ccc(CCNc2ncnc3nc[nH]c23)cc1,-12.1%,·,·,·,·,·
CC1=NN(c2ccc(Br)cc2)C(=O)/C1=C/c1cccs1,?,8.44µM*,-7.6%,23.7,4.5%,-11.0%
CC1(C)CC(=O)c2cc(NC(=O)c3ccccc3)c(=O)oc2C1,-28.6%,26.7µM*,0.2%,3.8,-5.2%,-14.7%
CC(NC(=O)Cc1ccc(-c2ccccc2)cc1)c1ccccc1 (stereo not drawn),?,26.7µM*,3.1%,-15.0,7.5%,4.2%
CCn1c2ccccc2c2cc(NC(C)=O)ccc21,6.9%,-2.1%,0.2%,3.1,-8.7%,-3.9%
O=C(N/N=C/c1cc(Br)c(O)c(Br)c1)C1CC1,-16.3%,-3.6%,-2.0%,?,1.1%,-6.8%
NC1=C(Br)C(=O)c2ncccc2C1=O,?,7.52µM*,-5.2%,-0.7,-4.8%,·
CNC(=O)c1cc(Cl)c(OC)c(OC)c1,-31.7%,26.7µM*,-1.6%,-14.9,-2.9%,31.5%
O=C(Nc1ccc(N2CCN(C(=O)c3ccc(Cl)cc3)CC2)cc1)c1cc2ccccc2o1,6.6%,-6.9%,-5.6%,·,3.7%,?
CCCc1cc(C(N)=O)c(NC(=O)c2ccoc2C)s1,-5.5%,29.9µM*,5.4%,·,-3.5%,-10.5%
O=C(O)c1ccc(N/N=C/c2ccc(OC(=O)c3cccc(Cl)c3)cc2)cc1,-13.2%,21.2µM*,1.6%,-5.8,5.1%,-3.7%
CCC(C(=O)NC1CCCCCC1)n1nc(C)c2c(C)n(-c3ccccc3)nc2c1=O (stereo not drawn),-26.5%,29.9µM*,0.8%,0.1,8.3%,-4.7%
c1csc(C2Nc3cccc4cccc(c34)N2)c1,?,29.9µM*,1.1%,-17.6,-20.7%,-10.1%
Cc1ccc(C)c2c1NC(C(=O)O)C1CC=CC21 (stereo not drawn),-21.8%,·,·,·,·,·
COCc1nc2oc3ccc(C)cc3c(=O)c2cc1C(=O)OC,0.8%,-18.6%,4.3%,1.3,3.5%,17.4%
CN1CCc2cccc3c2C1Cc1ccc(O)c(O)c1-3 (stereo not drawn),10µM*!,3.4%,-0.2%,-29.2,-7.4%,-10.5%
CC(=O)c1cccc(NC(=O)CSc2nc(=O)n(Cc3ccco3)c3c2CCC3)c1,1.7%,·,·,·,·,1.3%
O=C1COCCN1,-13.8%,·,·,·,·,·
CCOc1ccc(S(=O)(=O)NCCC(=O)N2CCN(c3ccc(OC)cc3)CC2)cc1,-6.5%,21.2µM*,-4.9%,-24.3,11.5%,-2.4%
CCOC(=O)Cc1csc(NS(=O)(=O)c2ccc(Br)cc2)n1,-6.9%,-0.1%,-0.5%,-7.8,-10.1%,-2.3%
